Here are results for 22 compounds from PubChem BioAssay AID556 (SRMLSC, 2006).

The campaign covered roughly 65,000 compounds. About 320 (0.49%) were called active.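 The calls were made as follows: active = the 320 compounds with the highest percent inhibition in the single-dose primary screen, excluding strongly autofluorescent ones (cut at about 32% in these data); inactive = the rest, inconclusive results apart.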 Shown is part of a subset that was picked to be rich in actives.

For this experiment, the system named is diphosphomevalonate decarboxylase (Streptococcus pneumoniae D39). Briefly: diphosphomevalonate decarboxylase activity blockers – biochemical, PK/LDH-coupled NADH fluorescence, primary screen (AID 556).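 As to inhibition: kinetic rate of NADH fluorescence loss reporting ADP formed by the decarboxylase; 0% = full reaction rate with carrier and 100% = no-substrate background rate.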 Conditions: purified DPM-DC, at 10 µM; active compounds read high unless noted.
Turning to `CCOc1ccccc1N(CC(=O)Nc1ccccc1C(=O)OC)S(C)(=O)=O`, the inhibition result was “inactive”.

In the case of `CC(=O)c1cc(-c2ccccc2)[nH]c1N1CCCC1`, the inhibition was 1% (inactive).

For `CCOC(=O)/C=c1\s/c(=C\c2ccccc2OC)c(=O)n1CC(=O)N1CCOCC1`, the inhibition is 4% (inactive).

Take `CCOC(=O)CCCNC(=O)CN1C(=O)NC(CCc2ccccc2)C1=O` (configuration not stated): the inhibition entry was “inactive”.

For `COc1ccc(C2CC(c3ccc(Cl)cc3Cl)Nc3nc(N)nn32)cc1OC` (configuration not stated), the inhibition entry is “inactive”.

Take `COc1ccc(CCNC(=O)CN2CCC(n3nnc4cc(F)ccc43)CC2)cc1OC`: the inhibition result was “inactive”.

In the case of `O=C(CSc1nnnn1C1CCCC1)Nc1ccc2c(c1)OCCO2`, the inhibition result was “inactive”.

Consider `Cc1ccc(S(=O)(=O)N2CCCC2C(=O)NCc2ccco2)cc1` (configuration not stated), for which the inhibition was 4% (inactive).

Take `O=C(c1cc(-c2cccs2)on1)N1CCCCC1`: the inhibition entry was “inactive”.

Take `CCC(c1nnnn1Cc1ccccc1)N(Cc1cc2cc(OC)ccc2[nH]c1=O)CC1CCCO1` (configuration not stated): the inhibition is 5% (inactive).

As to `Cc1ccc2cc3cc(C(=O)N4CCCCCC4)oc3nc2c1`, the inhibition was 33% (active).

Turning to `Cc1ccc(N2CCN(c3ccc(C)cc3)C2c2ccccn2)cc1`, the inhibition entry was “inactive”.

Consider `Cc1nc(C)c(C(=O)Nc2cccc(C)c2C)o1`, for which the inhibition result was “inactive”.

Take `O=C1[C@@H]2C(Cc3ccc(O)cc3)NC3(C(=O)Nc4ccc(F)cc43)[C@@H]2C(=O)N1c1ccc(F)cc1` (some centres not stated): the inhibition entry was “inactive”.

In the case of `CCOC(=O)c1ccc(N2C(=O)CC(N3CC(C)OC(C)C3)C2=O)cc1` (configuration not stated), the inhibition result is “inactive”.

For `COc1cc(Cl)c(S(=O)(=O)N2CCN(Cc3ccc4c(c3)OCO4)CC2)cc1Cl`, the inhibition entry is “inactive”.

Consider `CN(CC(=O)NC1CCCCC1)S(=O)(=O)c1cccc2cccnc12`, for which the inhibition entry is “inactive”.

Regarding `Cc1nc(SCC(=O)Nc2cc(C)on2)c2c(C)c(C)sc2n1`, the inhibition result is “inactive”.

Consider `Cn1c2c(c(=O)n(C)c1=O)C1c3ccccc3OCC1C(C)(C)O2` (configuration not stated), for which the inhibition was 10% (inactive).

For the compound `CCOC(=O)c1ccc(N2C(=O)CC(Sc3nc(O)c(CC)c(=O)[nH]3)C2=O)cc1` (configuration not stated), the inhibition entry is “inactive”.

`COc1ccc(-n2nnc3c(=O)n(CC(=O)N4CCC(Cc5ccccc5)CC4)cnc32)cc1`: the inhibition entry was “inactive”.

Consider `CCOC(=O)CNC(=O)CSc1nnc(COc2ccc(Cl)cc2)n1CC`, for which the inhibition is 2% (inactive).

Broadly, the inhibition is the change of the read-out against control, counted positive when it falls.
